Screen size: about 310,000 compounds; about 14,000 (4.5%) showed an effect of 50% or more. The effect is printed as a negative number. This excerpt belongs to a sample that is enriched for strong results.
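Note: peak tail current of the secondary pulse compared with the same well before compound.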

human ether-à-go-go-related gene (hERG) potassium channel, sequence (Q12809 whole entry, looked up): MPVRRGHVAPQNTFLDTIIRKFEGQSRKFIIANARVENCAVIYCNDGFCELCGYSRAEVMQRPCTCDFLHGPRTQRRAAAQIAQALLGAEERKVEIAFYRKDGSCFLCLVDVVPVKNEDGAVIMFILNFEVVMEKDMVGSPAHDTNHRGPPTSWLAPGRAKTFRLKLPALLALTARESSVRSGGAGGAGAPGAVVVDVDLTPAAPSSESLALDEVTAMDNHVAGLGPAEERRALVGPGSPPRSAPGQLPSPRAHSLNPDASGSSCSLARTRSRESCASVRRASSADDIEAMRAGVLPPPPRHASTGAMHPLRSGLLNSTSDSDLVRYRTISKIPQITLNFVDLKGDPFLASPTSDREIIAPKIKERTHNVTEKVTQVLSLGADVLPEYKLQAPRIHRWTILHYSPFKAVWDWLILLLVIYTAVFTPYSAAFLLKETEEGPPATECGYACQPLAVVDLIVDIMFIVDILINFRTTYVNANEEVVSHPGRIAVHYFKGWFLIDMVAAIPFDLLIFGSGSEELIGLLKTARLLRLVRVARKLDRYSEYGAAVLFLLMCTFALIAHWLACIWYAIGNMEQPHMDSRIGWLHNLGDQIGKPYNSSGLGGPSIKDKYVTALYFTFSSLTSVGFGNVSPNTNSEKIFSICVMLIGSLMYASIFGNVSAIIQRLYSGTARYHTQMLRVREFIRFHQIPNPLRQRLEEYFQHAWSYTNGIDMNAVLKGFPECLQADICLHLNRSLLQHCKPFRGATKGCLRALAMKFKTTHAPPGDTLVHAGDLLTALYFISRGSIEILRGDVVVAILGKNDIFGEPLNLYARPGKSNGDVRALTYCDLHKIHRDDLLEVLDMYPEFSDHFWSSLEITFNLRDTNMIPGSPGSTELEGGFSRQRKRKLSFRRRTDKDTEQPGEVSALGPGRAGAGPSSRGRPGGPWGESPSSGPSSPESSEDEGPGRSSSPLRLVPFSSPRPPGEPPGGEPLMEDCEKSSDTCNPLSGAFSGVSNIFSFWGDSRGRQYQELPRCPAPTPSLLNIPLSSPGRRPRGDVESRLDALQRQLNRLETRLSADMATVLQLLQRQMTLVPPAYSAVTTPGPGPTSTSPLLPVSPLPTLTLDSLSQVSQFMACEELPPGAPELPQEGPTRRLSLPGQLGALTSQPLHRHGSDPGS

The test has as its target human ether-à-go-go-related gene (hERG) potassium channel (human, UniProt Q12809). Nature of the test: primary screen, population patch clamp on CHO cells stably expressing hERG; higher = less effect of the substance.
Turning to `O=C(CCNC(=O)c1ccco1)Nc1ccc(Cl)c(C(F)(F)F)c1`, the “hERG current change (%, negative = inhibition) at 10uM” value is given as -16.3%.

Take `Cc1sc2nc(CN3CCOCC3)nc(NS(=O)(=O)c3ccc4c(c3)OCCO4)c2c1C`: the “hERG current change (%, negative = inhibition) at 10uM” value is recorded as 6.33%.

Consider `Cc1ccc2c(c1)nnn2C1CCN(C(=O)Nc2ccccc2C)CC1`, for which the “hERG current change (%, negative = inhibition) at 10uM” value is on record as -22.6%.

Turning to `Cc1cc(CN(C)Cc2ccc(OCC(O)CN(C)Cc3ccccc3)cc2)on1` (stereo not drawn), the “hERG current change (%, negative = inhibition) at 10uM” value is -4.84%.

`CN(C)c1cccc(C(=O)Nc2nnc(Cc3ccccc3)s2)c1`: the “hERG current change (%, negative = inhibition) at 10uM” value is reported as 0.344%.

For `Br.CCOC(=O)Cn1c(=N)n(Cc2ccccc2)c2ccccc21`, the “hERG current change (%, negative = inhibition) at 10uM” value is -34.6%.

Take `O=C(NCc1cccnc1)NC1CC(=O)N(c2ccc3c(c2)OCCO3)C1` (stereo not drawn): the “hERG current change (%, negative = inhibition) at 10uM” value was -0.536%.

Regarding `NC(=O)C1CCN(CC(=O)Nc2ccccc2C(=O)NC2CC2)CC1`, the “hERG current change (%, negative = inhibition) at 10uM” value is listed as 1.42%.

Regarding `COc1cccc(N2C(=O)CC(N3CCN(C(=O)c4ccco4)CC3)C2=O)c1` (stereo not drawn), the “hERG current change (%, negative = inhibition) at 10uM” value is reported as 9.29%.

For the compound `CSc1ccccc1C(=O)C1CCCN(Cc2cnn(-c3ccccc3)c2)C1` (stereo not drawn), the “hERG current change (%, negative = inhibition) at 10uM” value is listed as -67.4%.

As to `O=C(NNC(=O)C1CC1)Nc1ccc(Cl)cc1`, the “hERG current change (%, negative = inhibition) at 10uM” value is recorded as 6.38%.

`CN1CCCCC1CCN1c2ccccc2Sc2ccc(S(C)=O)cc21.O=S(=O)(O)c1ccccc1` (stereo not drawn): the “hERG current change (%, negative = inhibition) at 10uM” value is -56%.

Turning to `NS(=O)(=O)c1ccc(NC(=O)CSc2nnc(C3CC3)n2C2CC2)cc1`, the “hERG current change (%, negative = inhibition) at 10uM” value was 22%.

Turning to `COc1ccc(CN2CCN(c3ccccn3)CC2)c(OC)c1C.O=C([O-])C(=O)[O-]`, the “hERG current change (%, negative = inhibition) at 10uM” value was -55.8%.

In the case of `O=C(CSc1nnc(-c2cccnc2)n1Cc1ccco1)c1ccc(Br)cc1`, the “hERG current change (%, negative = inhibition) at 10uM” value is on record as -63.8%.

As to `Cc1occc1-c1nnc(SCC(=O)Nc2nccs2)n1Cc1ccco1`, the “hERG current change (%, negative = inhibition) at 10uM” value is given as -75.4%.

For `C=CCNC(=O)c1c(N)n(-c2cccc(S(N)(=O)=O)c2)c2nc3ccccc3nc12`, the “hERG current change (%, negative = inhibition) at 10uM” value is on record as -4.04%.

As for `Cc1ccc(S(=O)(=O)NC(=O)N(C)C2CCCCC2)cc1`, the “hERG current change (%, negative = inhibition) at 10uM” value was 9.07%.

Take `CCOC(=O)N1CCN(c2c(N3CCN(c4ccc(OC)cc4)CC3)c(=O)c2=O)CC1`: the “hERG current change (%, negative = inhibition) at 10uM” value was determined as -46.6%.

As for `O=C1CC(=O)N(CCc2ccccc2)C(=O)N1CCc1ccccc1`, the “hERG current change (%, negative = inhibition) at 10uM” value is 6.19%.

As for `CC(NC(=O)C1CCN(C(=O)[C@@H]2Cc3ccccc3CN2C(=O)OC(C)(C)C)CC1)c1ccccc1` (stereo partly drawn), the “hERG current change (%, negative = inhibition) at 10uM” value is recorded as 14%.

`COC(=O)[C@@H]1C[C@@H]2CC[C@@H](O)C[C@@H]2N1Cc1ccc(N2CCN(C)CC2)cc1`: the “hERG current change (%, negative = inhibition) at 10uM” value is recorded as 9.87%.

For `COc1cc(OC)c2c(-c3ccccc3)cc(=O)oc2c1C(CCN1CCN(c2ccccc2)CC1)c1ccc(N(C)C)cc1` (stereo not drawn), the “hERG current change (%, negative = inhibition) at 10uM” value is 7.89%.

`COc1ccc(OCc2nc3c4cc(OC)c(OC)cc4nc(=S)n3[nH]2)cc1`: the “hERG current change (%, negative = inhibition) at 10uM” value is reported as 11.7%.

The record behind these values is PMC4336329 (PLoS ONE, 2015).
